# Assay outcomes: PubChem BioAssay, National Center for Advancing Translational Sciences (NCATS)
# Sampled rows, rich in hits. Any-hit rate of the full collection: about 10%.
# ELG1 repair inh: qHTS screen for small molecules that inhibit ELG1-dependent DNA repair in human embryonic kidney (HEK293T) cells expressing luciferase-tagged ELG1; actives 2.3% (n = 330,000); Potency, µM (titrated, usually from 46.1 µM), without a hit: top-dose activity change, negative = inhibition, actives largely listed as inhibitors; HEK293T ELG1-luciferase reporter, luminescence, 16 h; DNA damage induced by 5-fluorouridine; note: % is set by controls: 0 for no effect and ±100 for the full control effect; nearly all actives have a fitted effect of over 55% in size
#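 HEK293T cells expressing luciferase-tagged ELG1 (2,000/well) received 5-Fluorouridine plus compound or DMSO for 16 hr at 37 °C. Luciferase was read by ONE-Glo luminescence after 30 min at room temperature.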
# RORg inh: qHTS for inhibitors of ROR gamma transcriptional activity | AID 2551, 2010 | actives 5.4% (n = 310,000) | Potency, µM (top dose mostly 53.6 µM), for inactives: at the top dose activity change, negative = inhibition, actives largely listed as inhibitors | Drosophila S2 Gal4-RORgamma UAS-luciferase reporter, 20 h; note: % is set by controls: 0 for no effect and ±100 for the full control effect; nearly all actives have a fitted effect of over 60% in size
# Target sequence (P51450 whole entry, looked up, the tested form may be a part): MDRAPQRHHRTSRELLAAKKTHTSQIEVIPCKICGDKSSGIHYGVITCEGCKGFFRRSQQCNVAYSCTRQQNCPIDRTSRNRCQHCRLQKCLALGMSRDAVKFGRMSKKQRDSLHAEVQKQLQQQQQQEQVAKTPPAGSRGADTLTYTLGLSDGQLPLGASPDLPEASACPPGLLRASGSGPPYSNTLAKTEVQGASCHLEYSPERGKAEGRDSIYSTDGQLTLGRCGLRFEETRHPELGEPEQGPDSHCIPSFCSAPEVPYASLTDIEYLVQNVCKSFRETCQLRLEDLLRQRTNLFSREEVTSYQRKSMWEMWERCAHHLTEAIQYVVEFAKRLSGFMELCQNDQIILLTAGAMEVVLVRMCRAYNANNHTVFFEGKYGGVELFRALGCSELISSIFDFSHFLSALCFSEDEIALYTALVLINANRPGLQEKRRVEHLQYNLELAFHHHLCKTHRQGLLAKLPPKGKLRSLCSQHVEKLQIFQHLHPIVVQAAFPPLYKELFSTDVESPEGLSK
#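 In this cell-based reporter format, copper sulfate (700 uM final) drives Gal4–ROR gamma fusion expression from a metallothionein promoter in Drosophila Schneider cells; compounds preincubated 1 hr, reporter read after 20 hr at ambient temperature.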
# MCF10A rerep: A quantitative high throughput screen for small molecules that induce DNA re-replication in MCF 10a normal breast cells; MCF 10A DNA re-replication, Hoechst nuclear intensity, 48 h; Potency, µM (doses to about 46.1 µM), without a hit: at the top dose activity, positive = re-replication, hits mostly activators; actives 2.9% (n = 350,000); AID 624296, 2012; note: % of control where 0% means no effect; nearly all actives have a fitted effect of over 50% in size
# SW480 rerep: A quantitative high throughput screen for small molecules that induce DNA re-replication in SW480 colon adenocarcinoma cells | actives 1.8% (n = 340,000) | Potency, µM (highest dose often 46.1 µM), for inactives: top-dose re-replication activation, most hits filed as activators | SW480 DNA re-replication, Hoechst DNA content imaging, 48 h | AID 624297, 2012; note: % of control where 0% means no effect; nearly all actives have a fitted effect of over 55% in size
#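 SW480 cells exposed to compounds for 48 hr at 37 C, 5% CO2, then Hoechst-stained 40 min. Nuclear DNA content imaged by fluorescence scanning (405 nm excitation, 500-530 nm emission); re-replication scored as increased high-intensity nuclei.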
# Gal4-VP16 FLuc: VP16 counterscreen qHTS for inhibitors of ROR gamma transcriptional activity; Drosophila S2 Gal4-VP16 UAS-luciferase, luminescence, 20 h; Potency, µM (highest dose often 53.6 µM), without a hit: top-dose activity, negative = inhibition, actives largely listed as inhibitors; actives 3.5% (n = 310,000);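 note: Gal4-VP16 expression switched on by copper sulfate through the metallothionein promoter; % is set by controls: 0 for no effect and ±100 for the full control effect; nearly all actives have a fitted effect of over 50% in size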
# * hit, by the source's call; u = inconclusive; x = no result shown; [ ] = another dose, or the depositor's remark. Calls come from the whole dose curve; as a rule, active = well fitted curve in the direction sought with a large enough effect; inconclusive = small, poorly fitted or top-dose-only effect, or another doubt; inactive = no such curve, though single readings can be large; an effect the other way counts as inactive or inconclusive. Potency is the fitted concentration of half-maximal effect.
SMILES,ELG1 repair inh,RORg inh,MCF10A rerep,SW480 rerep,Gal4-VP16 FLuc
CC(NC(=S)NCCCN1CCOCC1)C12CC3CC(CC(C3)C1)C2 (centres undefined),8%,10µM*,11%,10%,u
O=C(COC(=O)c1ccccc1O)NNC(=O)c1ccc(Br)cc1,-2%,x,0%,-1%,x
COc1ccc(CNC(=S)Nc2cc(OC)ccc2OC)cc1,13%,18µM*,-1%,-2%,u
CC(=O)c1ccc(-c2ccccc2[C@H]2[C@H]3C=CC[C@@H](C)[C@@H]3C(=O)N2Cc2ccccc2)cc1,u,27%,x,x,-2%
CCCN(CC(=O)Nc1ccccc1OC)C(=O)c1ccc(S(=O)(=O)Nc2ccccc2)cc1,-11%,x,10%,-7%,x
O=C(N/N=C/c1ccc2c(c1)OCO2)C1COc2ccccc2O1 (centres undefined),-15%,20%,9%,0%,7%
Cc1sc2ncn(CC(=O)N3CCN(c4ccccc4F)CC3)c(=O)c2c1S(=O)(=O)N1CCOCC1,-8%,13%,0%,-15%,-6%
O=C(NNC1=Nc2ccccc2SC1)c1ccc(F)cc1,9.2µM*,u,2%,-6%,3.5µM*
Cc1ccc(OCC(=O)NNC(=O)C2CCC2)cc1C,u,x,3.3µM*,-2%,x
O=C1N/C(=N/N=C/c2ccco2)SC1Cc1ccccc1 (centres undefined),0%,1µM*,-5%,-4%,2.5µM*
CCOC(=O)C1=NN(C(=O)c2ccccc2)C(O)(c2ccc(C)cc2)C1 (centres undefined),-1%,10µM*,7%,-2%,28µM*
Cc1ccc(C(=O)NC(=S)NNC(=O)COc2ccc([N+](=O)[O-])cc2)cc1,u,11µM*,1%,-6%,11µM*
Cc1ccccc1CN1C(=O)C(O)(CC(=O)c2ccncc2)c2ccccc21 (centres undefined),-12%,-1%,u,16µM*,1%
O=C(Nc1ccon1)c1cccc(S(=O)(=O)N2CCCCC2)c1,u,3%,9%,-29%,5%
CCC(CC)NC(=O)c1oc2ccccc2c1COc1ccccc1,u,u,29%,x,28µM*
CS(=O)(=O)N1CCN(c2ccccc2NC(=S)NC(=O)c2ccccc2[N+](=O)[O-])CC1,u,-42%,1%,-2%,u
COc1ccc(C(=O)NC(=S)Nc2ccc(CN3CCOCC3)cc2)cc1OC,-35%,u,7%,-10%,-6%
CCN(CCCNC(=O)CCc1nc(-c2ccc(OC)cc2)no1)c1cccc(C)c1,18µM*,30%,20%,13%,4%
COc1ccc2c(c1)OC[C@H]1[C@H]2N2C(=O)CN(CCc3c[nH]c4ccccc34)C(=O)[C@@]2(C)[C@H]1c1ccccc1,5.8µM*,x,18%,-14%,x
Cc1ccc(-n2ncc3c2CC(C)(C)CC3NC(=O)C2CCOCC2)cc1 (centres undefined),8%,-18%,0%,-5%,-8%
Fc1ccc(CNc2ncnc3c2cnn3-c2ccccc2)cc1,x,-21%,4%,-3%,-14%
CCOC(=O)/C=c1\s/c(=C\c2ccc(C(F)(F)F)cc2)c(=O)n1CC(=O)NCc1ccco1,u,-13%,23µM*,2.3µM*,-23%
Cc1ccc(C(=O)/C=C/Nc2ccccc2C(N)=O)cc1,u,0.5µM*,2%,-1%,2.8µM*
Cc1ccc(S(=O)(=O)N2CCN(C(=O)c3cc(=O)c4ccccc4o3)CC2)cc1,-25%,u,8%,-3%,5%
Cc1ccccc1C(=O)Nc1nnc(-c2ccco2)o1,u,2%,2%,-2%,-10%
SMILES,ELG1 repair inh,RORg inh,MCF10A rerep,SW480 rerep,Gal4-VP16 FLuc
Cc1ccc(C)c(Nc2c([N+](=O)[O-])c(=O)oc3ccccc23)c1,21µM*,-7%,u,u,-5%
CN(C)S(=O)(=O)c1cccc(-c2cn3cc(Cl)ccc3n2)c1,-16%,12%,-5%,-2%,u
COCCNC(=S)NC(=O)CC12CC3CC(CC(C3)C1)C2,-10%,2.5µM*,-37%,23%,u
C=CCN1C(=O)C(Cc2ccc(C)cc2)S/C1=N/N=C/c1ccco1 (centres undefined),-2%,-5%,1%,-6%,-8%[0.365 µM]
CCn1nc(C(=O)Nc2nc3ccc(C)cc3s2)c2ccccc2c1=O,4%,8%,23µM*,21µM*,4%
NC(=O)C[C@H](NC(=O)c1ccc(Cl)cc1)C(=O)OCc1ccccc1,16%,x,-4%,-7%,x
CCOC(=O)Cc1cc(=O)[nH]c(Nc2nc3ccccc3o2)n1,u,10µM*,7%,1%,16µM*
Cc1ccc(NC(=O)CSc2nc(=O)n(CCN(C)C)c3c2CCCC3)cc1Cl,-9%,x,12%,u,x
O=C(Nc1c(F)cccc1F)c1cnc(N2CCN(c3ccccn3)CC2)c2ccccc12,18µM*,u,20%,15%,-14%
CCc1ccc(Nc2ncc3c(n2)CC(c2ccc(OC)cc2)CC3=O)cc1 (centres undefined),-9%,0%,18µM*,21µM*,-15%
Cc1ccc(C)c2c1c1ccccc1n2C,-8%,-1%,1%,-24%,8%
COc1ccc(C=NNC(=S)NC23CC4CC(CC(C4)C2)C3)cc1OC,x,x,9.2µM*,u,x
CC(C)(C)c1ccc(O)c(N=Cc2cc(Br)ccc2O)c1,3%,10µM*,17%,7%,u
CC(C)Sc1nc2ccccc2n1CC(=O)O,-13%,33%,-1%,-14%,-5%
Cc1ccc(C)c(N2CCN(C(=O)CCCn3c(=S)[nH]c4cc5c(cc4c3=O)OCO5)CC2)c1,9.2µM*,-3%[0.365 µM],6%,-2%,x
Cc1ccc(NC(=O)c2ccc3c(=O)n4c(nc3c2)CCCCC4)cc1F,-26%,-3%,u,11%,1%
O=C(CCCOc1ccccc1)Nc1ccc(Br)cc1,x,x,2%,-4%,x
O=C(C1=C[C@H](c2csc3ccccc23)C[C@H](OCc2ccc(CO)cc2)O1)N1CCN(Cc2ccc3c(c2)OCO3)CC1,u,23%,23µM*,-10%[9.22 µM],2%
Oc1cc(O)cc(/C=C/c2ccc(O)c(O)c2)c1,u,-25%,-45%,46%,3%
N#CC1=C(N)OC2=C(CN(Cc3ccccc3)C/C2=C\c2cccnc2)C1c1cccnc1 (centres undefined),-16%,u,9%,-1%,11%
CCc1nc2ccccc2c(C(=O)OCC(=O)Nc2ccc(S(=O)(=O)N3CCOCC3)cc2)c1C,18µM*,-26%,40%,7%[9.22 µM],u
